From PubChem BioAssay AID626 (Vanderbilt High Throughput Screening Facility, 2007)
Hit rate of the full screen: of about 64,000 compounds, about 1,900 (3%) were called active. The entries come from a sample that favours actives as a whole. Unmarked numbers belong to inactive results.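 Rule for the calls: active = fluorescence rise, raw or as B-score row- and column-corrected plate score, outside the 99.7% band of its plate's samples, either direction; inactive = the rest.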

System: Muscarinic acetylcholine receptor M1
Test: M1 muscarinic receptor agonists, primary screen, CHO-M1 cells, Fluo-4 calcium, agonist mode (AID 626)
Details: Fluo-4 calcium fluorescence, at 10 µM, active compounds read high

Row | Compound | B-score
1 | COc1cccc2c(C)c(C(=O)O)[nH]c12 | -2.07 (active)
2 | CS(=O)(=O)c1ccc2nc(NC(=O)C3CCCCC3)sc2c1 | 0.229
3 | CCOc1ccc(C2C(C(=O)O)c3ccccc3C(=O)N2CCN2CCOCC2)cc1 (stereo not given) | 0.0396
4 | CCOC(=O)c1sc(NC(=O)CSc2nnc(-c3ccco3)o2)c(C(=O)OCC)c1C | -0.0997
5 | COc1ccc(N(CC(=O)NC(C)(C)C)C(=O)c2ccco2)cc1 | 3.36 (active)
6 | O=C(c1ccccc1)c1cccn1CC(=O)N1CCN(c2ccc(F)cc2)CC1 | -0.56
7 | COCC(C)n1c(SCc2ccc(C(=O)OC)o2)nc2ccccc2c1=O (stereo not given) | 1.47
8 | O=C(CN(Cc1ccccc1)C(=O)c1ccc2c(c1)OCCO2)NCc1ccc2c(c1)OCO2 | 0.89
9 | COCCn1c(-c2ccc(OC)c(OC)c2)nc2ccccc21 | 0.157
10 | Fc1ccc2[nH]c3c(N4CCN(Cc5ccc6c(c5)OCO6)CC4)ncnc3c2c1 | 6.32
11 | O=C(NCCSc1ccccc1)c1ccco1 | 0.47
12 | CCOC(=O)c1c(C)[nH]c(C(=O)NCc2ccccc2OC)c1C | 0.0421
13 | COC(=O)c1cn(-c2ccccc2)nc1-c1cccnc1 | -1.56
14 | Clc1cccc(-c2nc3nc4ccccc4nc3n2Cc2ccco2)c1 | 2.1
15 | COCCn1c(CN2CCC(Cc3ccccc3)CC2)nc2c1c(=O)n(C)c(=O)n2C | 3.45 (active)
16 | CC(=O)c1ccc(N2C(=NC(=O)C(C)C)SC3CS(=O)(=O)CC32)cc1 (stereo not given) | -0.587
17 | CCOc1ccc(NC(=O)Nc2cc(C)on2)cc1 | -2.11
18 | Cc1nc2sc(C(c3ccco3)N3CCC4(CC3)OCCO4)c(O)n2n1 (stereo not given) | -0.0511
19 | CS(=O)(=O)N(CC(=O)N1CCOCC1)c1ccc2c3c(cccc13)CC2 | 0.155
20 | CCOC(=O)c1sc(NC(=O)C(CC)Sc2nccn2C)nc1C (stereo not given) | 0.459
21 | Cc1nnc(SCC(=O)NCc2cccs2)[nH]c1=O | 0.134
22 | COC(=O)c1cc(C(=O)CSc2nc(C)cc(C)n2)ccc1O | -0.00415

Row | Compound | B-score
23 | CCOc1ccc(NC(=O)CC2NCCNC2=O)cc1 (stereo not given) | 0.571
24 | CC(=O)N1CCN(C(=O)Nc2cccc(C(F)(F)F)c2)CC1 | 1.54
25 | O=C(Nc1cccc(NC(=O)N2CCN(c3ccccc3)CC2)c1)N1CCN(c2ccccc2)CC1 | 5.66 (active)
26 | CCn1c(Cc2ccccc2)nnc1SCC(=O)Nc1ccccc1 | -0.0339
27 | Cc1cc(Nc2ccccc2)n(CCC#N)n1 | -0.373
28 | CC1=NCCN1S(=O)(=O)c1ccc(Br)c(C)c1 | 0.66
29 | O=C(NCCC1=CCCCC1)C1CCN(Cc2cnn(-c3ccccc3)c2-n2cccc2)CC1 | 3.61 (active)
30 | O=C(Nc1ccccc1N1CCCCC1)c1cccc(F)c1 | 0.341
31 | Cn1c(=O)c2c(ncn2CC(=O)N2CCN(c3ccccc3)CC2)n(C)c1=O | 0.437
32 | O=C(COc1ccc(Cl)cc1)Nc1ccccc1CO | 1.32
33 | NS(=O)(=O)c1ccc(NS(=O)(=O)/C=C/c2ccccc2)cc1 | -0.0855
34 | CCn1c(NCCc2ccc(OC)c(OC)c2)nc2c1c(=O)n(C)c(=O)n2C | 3.33 (active)
35 | O=C(c1ccccc1)c1ccc(OC(=O)N2CCCC2)cc1 | -2.34 (active)
36 | COc1ccc(S(=O)(=O)N2CCCCC2)cc1Br | -0.037
37 | Cc1nnc(SCCCn2c(N3CCCCC3)nc3c2c(=O)[nH]c(=O)n3C)s1 | -0.0644
38 | Cc1cccn2c(=O)c3cc(C#N)c(=NC(=O)c4cccnc4)n(CC4CCCO4)c3nc12 (stereo not given) | 37.8 (active)
39 | O=S(=O)(Nc1ccccn1)c1ccc(Oc2ccccc2)cc1 | -0.897
40 | Cc1cccc2cc(CN(Cc3cccs3)C(c3nnnn3C3CCCC3)C(C)C)c(=O)[nH]c12 (stereo not given) | -0.692
41 | CN1CCN(S(=O)(=O)c2ccc3[nH]cc(C(=O)O)c(=O)c3c2)CC1 | 0.537
42 | CCOC(=O)c1ccc(Nc2cc(C)nc3nc(C)nn23)cc1 | -0.0395
43 | COc1cccc(-n2cc3c(c2-c2ccccc2)c(=O)n(C)c(=O)n3C)c1 | 7.45 (active)
44 | Cc1ccc(-c2csc3nnc(SCC(=O)NCc4ccco4)n23)cc1 | 0.495

Row | Compound | B-score
45 | c1n[nH]c(NCc2ccc3c(c2)OCO3)n1 | 2.68 (active)
46 | CCn1c(Cc2ccccc2)nnc1SCc1nc2ccccc2c(=O)[nH]1 | 0.17
47 | O=C(NCc1ccco1)c1cnn2c(C(F)(F)F)cc(-c3ccco3)nc12 | 0.0458
48 | O=C(OCC(=O)c1cccs1)C1=COCCO1 | -0.115
49 | C=C1c2cc(CC)ccc2NC(=O)N1c1ccc(C)cc1 | -1.17
50 | CCOC(=O)[C@H]1CCC[C@@H](NS(=O)(=O)c2ccc(NC(C)=O)cc2)C1 | -0.507
51 | CC1=C2C(=O)OC(c3ccoc3)C2(C)CCC1 (stereo not given) | -1.22
52 | CCOc1ccc(Nc2oc(Cc3ccccc3)nc2C#N)cc1 | 0.194
53 | COCCNC(=O)C(c1ccc(C)o1)N(Cc1cccs1)C(=O)c1snc(C(N)=O)c1N (stereo not given) | 2.74 (active)
54 | Cc1ccc2oc(=O)c3cnn(CC(=O)N4CCN(c5ccccn5)CC4)c3c2c1 | 7.39 (active)
55 | CCOC(=O)c1ccc(NC(=O)CSc2nnc(COc3ccccc3OC)n2C)cc1 | 0.692
56 | COc1ccc(CCNc2ncnc3nc[nH]c23)cc1OC | -0.961
57 | CSc1ccc(Cl)c(C(=O)OCC(=O)N2CC(C)OC(C)C2)c1 (stereo not given) | -0.691
58 | c1ccc(-c2oc3ncnc(N4CCOCC4)c3c2-c2ccccc2)cc1 | -0.65
59 | CC(Nc1nc(N2CCCC2)nc2ccccc12)c1ccccc1 (stereo not given) | 0.0749
60 | O=C(CSc1nc2ccccc2o1)N1CCN(c2ccccc2)CC1 | -0.706
61 | COc1ccccc1N1CCN(C(=O)c2cc(-c3ccc(Br)cc3)on2)CC1 | -0.734
62 | COCCOC(=O)C1=C(C)NC(=O)CC1c1cc2c(cc1Br)OCO2 (stereo not given) | 0.114
63 | COc1ccc(CCNC(=O)c2ccco2)cc1 | 78.9 (active)
64 | CC1(C)CC(CCC(=O)Nc2ccccc2Cl)C(=O)O1 (stereo not given) | 0.285
65 | CCOC(=O)c1cc(-c2ccc(Cl)s2)nc2c1c(C)nn2C | 0.0112
